Results on 40 molecules are retold here after PubChem BioAssay (NCATS).

Results filed as inconclusive are left out. Entries that show only a call come without a potency. Active and inactive are the calls of the source. The call rests on the fitted dose curve; in most records, active means well fitted inhibition curve with a large enough effect; inconclusive means small, poorly fitted or top-dose-only effect; inactive means flat fitted curve, though single readings scatter.

Calcium and integrin-binding protein 1 (Homo sapiens), sequence (Q99828 whole entry, looked up): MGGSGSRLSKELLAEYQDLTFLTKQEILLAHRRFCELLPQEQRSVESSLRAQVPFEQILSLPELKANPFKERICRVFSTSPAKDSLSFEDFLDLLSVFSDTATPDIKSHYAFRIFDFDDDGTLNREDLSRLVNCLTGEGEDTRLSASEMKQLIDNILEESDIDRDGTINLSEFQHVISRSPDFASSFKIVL

The test addresses Calcium and integrin-binding protein 1 (Homo sapiens) (UniProt Q99828). Put plainly: Primary qHTS for Identification of Calcium Integrin Binding Protein 1 (CIB1) Competitor (AID 1508620).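 Further: GST tagged CIB1 binding a fluorescein labelled alphaIIb integrin peptide tracer; top concentration of the series differs between compounds.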 The conditions noted are these: CIB1-GST / FITC-alphaIIb peptide fluorescence polarization; series mostly up to 114 µM. In a few lines: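 CIB1-GST (1 uM final) and compound incubated 15 min at room temperature before adding FITC-alphaIIb peptide tracer (100 nM final). Competition for binding read by fluorescence polarization (ex 480, em 540) after another 15 min at room temperature.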
In general terms: qHTS replaces the single test concentration by a dilution series.
`COc1ccc(C2Nc3ccccc3C(=O)N2CC(C)(C)C)cc1COc1ccc(NC(C)=O)cc1` (stereo not given): the Potency result is “inactive”. The same measure for `Cc1cc(NS(=O)(=O)c2ccc3c(c2)CCC(=O)N3)ccc1Cl`: “inactive”; for `Cc1c(Cl)cccc1NS(=O)(=O)c1cc2c(cc1F)NC(=O)CC2`: “inactive”; for `Cc1cc(C)nc(NC(=S)N2CCN(c3ccc(C(F)(F)F)cc3C(F)(F)F)CC2)c1`: “inactive”. The same measure for `CCNC(=O)c1ccc(-c2ccc3ncnc(NCC(C)(C)C)c3c2)o1`: “inactive”; for `CC(=O)N1CCN(C(=O)COC(=O)c2ccc([S+](C)(=O)[O-])c([N+](=O)[O-])c2)CC1`: “inactive”.

For `O=C(OCC#CCSc1nnc(-c2cccc3ccccc23)o1)C1CCCC1`, the Potency result is “inactive”. The same measure for `COc1cccc(C2C(C#N)=C(NC(=O)NCc3ccccc3)Oc3ccc4ccccc4c32)c1` (stereo not given): “inactive”.

In the case of `Cc1cc2c(s1)c1cnn(Cc3c(F)ccc(F)c3F)c(=O)c1n2C`, the Potency result was “inactive”.

As to `Cc1cc2[nH]c3c(=O)n(Cc4ccccc4F)ncc3c2s1`, the Potency result is “inactive”.

For `COc1cc(NC(=O)c2cnn3c(C)cc(C)nc23)cc(OC)c1OC`, the Potency result is “inactive”.

In the case of `N#CN1CCC(NS(=O)(=O)c2cccc(F)c2)C1` (stereo not given), the Potency result was “inactive”. The same measure for `CNc1nc(-c2cccc3ccccc23)ccc1C#N`: “inactive”; for `O=C(Nc1ccc(Cl)c([N+](=O)[O-])c1)Nc1cccc(-c2ccncc2)n1`: “inactive”. As for `Cc1cc(-c2ccccc2)nc2c(C(=O)Nc3ccc(Cl)c(Cl)c3)cnn12`, the entry is “inactive”; as for `Cc1ccc(NS(=O)(=O)c2cc3c(cc2F)NC(=O)CC3)cc1C`, “inactive”.

For `COc1cccc(CNc2ccc(S(=O)(=O)Nc3ccccn3)cc2)c1O`, the Potency result is “inactive”.

For `Cn1nnnc1Sc1ncnc2scc(-c3ccc(Cl)cc3)c12`, the Potency result was “inactive”. As for `c1c[nH]c(CNc2ncnc3ccc(-c4ccoc4)cc23)n1`, the entry is “inactive”. Turning to `O=C(c1ccccc1O)N(Cc1ccco1)Cc1cccs1`, the Potency result was “inactive”.

For the molecule `O=C(Nc1ccc(Br)cc1)Nc1nnc(-c2ccncc2)s1`, the Potency entry was “inactive”. Consider `N#Cc1ccc(NS(=O)(=O)c2ccc3c(c2)CCC(=O)N3)cc1`, for which the Potency result was “inactive”. With `O=C(OCC#CCSc1nnc(-c2cccc3ccccc23)o1)c1cccc2[nH]ccc12`, the Potency entry was “inactive”. For `FC(F)(F)c1ccccc1-c1nc(NCc2ccc(-c3cccc4ccccc34)cc2)c2ccccc2n1`, the Potency entry was “inactive”. The same measure for `O=[N+]([O-])c1ccccc1CSc1nc2ncc(Br)cc2[nH]1`: “inactive”; for `COc1ccc(C2=Nn3c(nnc3-c3ccc(OC)c(OC)c3)SC2)cc1`: “inactive”.

With `N#Cc1nc(-c2cccc3ccccc23)oc1NC1CNC1`, the Potency result is “inactive”. The same measure for `CC(C)(C)OC(=O)NCCOCCOCCOc1ccc(-c2no[n+]([O-])c2C#N)cc1`: “inactive”; for `O=S(=O)(c1ccccc1)N1CCN(c2nc(C3CC3)nc3ccccc23)CC1`: “inactive”; for `COc1ccc(-c2nnc3n2N=C(c2c(OC)cccc2OC)CS3)cc1`: “inactive”. In the case of `CC(C)Nc1cccc(S(=O)(=O)N2CCCN(S(=O)(=O)c3ccc4c(c3)OCCO4)CC2)c1`, the Potency entry is “inactive”. The same measure for `COc1ccc(N2CCN(S(=O)(=O)c3ccc4c(c3)CC(=O)N4)CC2)cc1`: “inactive”. As for `O=C1NC(=O)/C(=C/c2cccn2-c2ccc(P(=O)(O)O)cc2)N1`, the entry is “inactive”.

Regarding `COc1ccc(C2N(Cc3ccccc3)C(=O)c3ccccc3N2C)cc1COc1ccc(NC(C)=O)cc1` (stereo not given), the Potency entry was “inactive”. Turning to `Cc1ccc(NS(=O)(=O)c2cc3c(cc2-c2ccsc2)NC(=O)CO3)cc1C`, the Potency entry was “inactive”. `O=C(/C=C/c1cccc(Cl)c1)Nc1cccc([S+](=O)([O-])Nc2ccccc2F)c1`: the Potency entry is “inactive”. In the case of `COc1cccc(C2=Nn3c(nnc3-c3ccccc3O)SC2)c1`, the Potency result is “inactive”.

For the molecule `Cc1ccc(-c2nnc(N3CCC(C(N)=O)CC3)s2)cc1`, the Potency result is “inactive”. With `Cc1ccc(-c2no[n+]([O-])c2C#N)cc1`, the Potency entry is “inactive”. The same measure for `CCOc1ccccc1-c1nnc2n1N=C(c1ccc(OC)c(OC)c1)CS2`: “inactive”.
